# Screening data from PubChem.
# nsP2pro inh: CHIKV nsP2 protease inhibition, primary qHTS; Q8JUX6; FRET peptide cleavage, nsP2pro, fluorescence 1 h; Potency, µM (series often up to 24.9 µM), without a hit: at the top dose activity change, negative = inhibition, most hits filed as inhibitors; 31,000 compounds, 1.1% hits; note: nearly all actives have a fitted effect of over 60% in size
#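 Recombinant nsP2pro (150 nM) was preincubated with compound 15 min at room temperature in 10 mM Tris-HCl pH 8.0, 0.01% Tween 20. Peptide 2 FRET substrate (2.5 uM) was then added and fluorescence read after 1 h. Seven-point series, up to 25 uM.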
# nsP2 cell sec: secondary cell-based test for CHIKV nsP2 protease inhibitors; cell-based CHIKV nsP2 protease reporter assay; Potency, µM (titrated, usually from 51.1 µM), inactives show at the highest dose activity change, negative = inhibition, most hits filed as inhibitors; shares compounds with nsP2pro inh; AID 1964100; 450 compounds, 10% hits; note: nearly all actives have a fitted effect of over 70% in size
# Target sequence (Q8JUX6 220-798 limits assumed): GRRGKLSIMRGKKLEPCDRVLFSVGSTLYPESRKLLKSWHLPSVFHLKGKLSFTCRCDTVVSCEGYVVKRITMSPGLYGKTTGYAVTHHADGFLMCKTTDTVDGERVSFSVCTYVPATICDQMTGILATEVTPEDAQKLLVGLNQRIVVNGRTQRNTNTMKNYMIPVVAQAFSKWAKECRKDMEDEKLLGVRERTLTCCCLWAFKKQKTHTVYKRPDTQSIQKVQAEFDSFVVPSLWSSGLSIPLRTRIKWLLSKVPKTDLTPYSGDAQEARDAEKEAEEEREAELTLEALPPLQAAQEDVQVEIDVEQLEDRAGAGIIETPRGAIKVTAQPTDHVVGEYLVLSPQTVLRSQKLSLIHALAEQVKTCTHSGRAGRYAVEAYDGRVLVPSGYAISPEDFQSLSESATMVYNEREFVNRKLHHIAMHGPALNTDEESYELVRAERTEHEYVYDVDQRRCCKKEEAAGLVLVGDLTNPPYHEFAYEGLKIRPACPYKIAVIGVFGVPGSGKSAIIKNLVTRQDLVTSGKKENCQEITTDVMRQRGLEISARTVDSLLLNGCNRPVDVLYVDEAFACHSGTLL
# CHIKV NSP2 FL: full-length CHIKV NSP2 protease inhibition, selectivity; AID 1964101; Full-length CHIKV NSP2 protease enzymatic counterscreen; Potency, µM (series often up to 50.7 µM), without a hit: top-dose activity change, negative = inhibition, hits mostly inhibitors; 410 compounds, 39% hits; shares compounds with nsP2pro inh; note: nearly all actives have a fitted effect of over 65% in size
# Furin counter: human furin inhibition, counterscreen for nsP2pro inhibitors; AID 1964102; Potency, µM (doses to about 50.6 µM), for inactives: top-dose activity change, negative = inhibition, usual class: inhibitors; shares compounds with nsP2pro inh; 410 compounds, 6% hits; Recombinant human furin enzymatic counterscreen, fluorogenic substrate
# nsP2 NS23 pep: nsP2pro inhibition on native NS2/3 peptide substrate; shares compounds with nsP2pro inh; Potency, µM (highest dose often 51 µM), for inactives: top-dose activity change, negative = inhibition, usual class: inhibitors; Purified CHIKV nsP2 protease, endogenous NS2/3 peptide cleavage; 410 compounds, 34% hits; AID 1964103; note: nearly all actives have a fitted effect of over 55% in size
# Papain counter: papain protease inhibition, counterscreen for nsP2pro inhibitors; purified papain protease activity, enzymatic inhibition; 410 compounds, 5% hits; shares compounds with nsP2pro inh; Potency, µM (series often up to 51 µM), without a hit: at the top dose activity change, negative = inhibition, hits mostly inhibitors
# nsP2pro confirm: confirmation of CHIKV nsP2 protease inhibitors; 410 compounds, 43% hits; Potency, µM (series often up to 25.5 µM), inactives show at the top dose activity change, negative = inhibition, usual class: inhibitors; CHIKV nsP2 protease enzymatic activity, qHTS; shares compounds with nsP2pro inh; note: nearly all actives have a fitted effect of over 75% in size
# HCV NS3 counter: inhibits HCV NS3/4A protease in an nsP2pro selectivity counterscreen; 410 compounds, 20% hits; HCV NS3/4A protease biochemical counterscreen; AID 1964106; Potency, µM (highest dose often 50.9 µM), usual class: inhibitors; shares compounds with nsP2pro inh; note: nearly all actives have a fitted effect of over 55% in size
# Active calls of the source: *; i = inactive; ? = inconclusive; ! = not active in a repeat; [ ] = remark or other dose. Shown is part of a subset that was picked to be rich in hits. Calls come from the whole dose curve. % is set by controls: 0 for no effect and ±100 for the full control effect; potency is the fitted concentration of half-maximal effect.
SMILES,nsP2pro inh,others
OC1C=C2C3CN(Cc4cc5c(cc43)OCO5)C2CC1O (stereo unspecified),-13%,
CCCOc1ccc(C(=O)N(Cc2ccc(Cl)cc2)Cc2ccco2)cc1,-14%,
O=S(=O)(Nc1nccs1)c1ccc(NCc2cccc(Cl)c2Cl)cc1,1%,
C[C@@H](O)c1ccc(-c2ccc3ncnc(NCc4cccs4)c3c2)o1,0%,
CCOC(=O)c1ccc(-c2ccc3ncnc(NCc4ccc(C)o4)c3c2)o1,-3%,
COc1ccc(-c2ccc3nc(-c4cccc(F)c4)oc3c2)c(OC)c1OC,?,nsP2 cell sec=?
CCOc1ccc(/C=C/C(=O)Nc2sc3c(c2C(=O)OC)C(C(=O)OC)CC3)cc1 (stereo unspecified),2.8µM*,nsP2 cell sec=-10%;CHIKV NSP2 FL=?;Furin counter=2%;nsP2 NS23 pep=4.7µM*;Papain counter=-2%;nsP2pro confirm=3.7µM*;HCV NS3 counter=i
CNC(=O)Oc1ccc2c(c1)[C@]1(C)CCN(C)[C@@H]1N2C,4.4µM*!,nsP2 cell sec=-4%;CHIKV NSP2 FL=-19%;Furin counter=-2%;nsP2 NS23 pep=-16%;Papain counter=-8%;nsP2pro confirm=?;HCV NS3 counter=i
O=C(Nc1cccc(C(F)(F)F)c1)c1cc2nc(-c3ccco3)cc(C(F)(F)Cl)n2n1,-2%,
COc1cc(CCN)ccc1O,?,nsP2 cell sec=8%;CHIKV NSP2 FL=-3%;Furin counter=3%;nsP2 NS23 pep=-4%;Papain counter=-8%;nsP2pro confirm=-15%;HCV NS3 counter=i
COC(=O)c1c(NC(=O)CCCOc2ccc(C)cc2)sc2c1C(C(=O)OC)CC2 (stereo unspecified),2.1µM*,nsP2 cell sec=18µM*;CHIKV NSP2 FL=?;Furin counter=-10%;nsP2 NS23 pep=12µM*;Papain counter=-14%;nsP2pro confirm=7.1µM*;HCV NS3 counter=i
COc1cc2c(cc1CN1CCn3nc(C(O)CO)cc3C1)OCCO2 (stereo unspecified),-6%,
Cc1ccc(C(=O)N2CCC(N3C(=O)C4(CCCC4)C3c3scnc3C)CC2)cn1 (stereo unspecified),-7%,
COC(=O)C[C@H]1[C@]2(C)C3=C(C)[C@H](c4ccoc4)C[C@H]3O[C@@H]2[C@H](O)C2[C@](C)(C(=O)OC)C=CC(=O)[C@@]21C (stereo partly specified),-1%[10 µM],
C=C[C@@]12COC(=O)C(=C)C1[C@@H](O)[C@H](C(=C)C(=O)OC)[C@@H](OC(=O)C(=C)CO)C2 (stereo partly specified),-13%[10 µM],
CN(C)c1ccc(CNc2nc(-c3ccccc3C(F)(F)F)nc3ccccc23)cc1,0%,
Cc1ccc(-c2ccc(CNc3nc(-c4ccccc4C(C)C)nc4ccccc34)cc2)cn1,3%,
O=C(Nc1ccc(Cl)c(-c2nc3cc(Cl)ccc3o2)c1)c1cc([N+](=O)[O-])ccc1N1CCOCC1,-12%,
O=C(Nc1cccc(F)c1)c1cc(-c2ccc[nH]2)n[nH]1,88%,
N#Cc1ccc(-c2ccc(CNc3ccc(N4CCCCC4)cc3)o2)cc1,3.5µM*,nsP2 cell sec=?;CHIKV NSP2 FL=-61%;Furin counter=-4%;nsP2 NS23 pep=?;Papain counter=-21%;nsP2pro confirm=?;HCV NS3 counter=1.8µM*
O=C(c1ccc2c(c1)OCCO2)N1CCC(Cn2cc(CCO)nn2)CC1,-11%,
CC/C=C\CC1C(=O)CCC1CC(=O)OC (stereo unspecified),-8%,
COc1cc(C(=O)O)ccc1OC1OC(CO)C(O)C(O)C1O (stereo unspecified),-3%,
CC1C2=CC(=O)OC2(O)CC2C1CCC1C(C)(C)CCC(O)C21C (stereo unspecified),-1%,
COc1cc(C2Oc3c(OC)cc(CCCO)cc3C2CO)ccc1O (stereo unspecified),81%,
SMILES,nsP2pro inh,others
CC(C)(C)OC(=O)N1CCC(c2c(C(=O)NCCN3CCc4ccccc4C3)cnn2-c2ccc(F)cc2F)CC1,-3%,
NS(=O)(=O)C#Cc1ccccc1,7.9µM*,nsP2 cell sec=?;CHIKV NSP2 FL=13µM*;Furin counter=-7%;nsP2 NS23 pep=?;Papain counter=-7%;nsP2pro confirm=6.3µM*;HCV NS3 counter=i
COc1cccc2c1C(=O)c1c(O)c3c(c(O)c1C2=O)C[C@@](O)(C(=O)CO)C[C@@H]3O[C@H]1C[C@H](N)[C@H](OC2CCCCO2)[C@H](C)O1 (stereo partly specified),181%,
CN(C)c1cc(CNCC(C)(C)C)c(O)c2c1C[C@H]1C[C@H]3[C@H](N(C)C)C(=O)C(C(N)=O)=C(O)[C@@]3(O)C(=O)C1=C2O,20%,
COc1ccc(OC)c(NC(=O)CN2C(=O)c3ccccc3Sc3ccc(C(=O)N4CCCC4)cc32)c1,-5%,
Cc1ccc(S(=O)(=O)Nc2ccncc2C(=O)Nc2nc(-c3ccccc3)cs2)cc1,4%,
COc1c(O)cc2oc(-c3ccccc3)cc(=O)c2c1O,-8%,
CC(C)CC(=O)N1CC(=O)Nc2ccc(F)cc2C1c1ccccc1 (stereo unspecified),-28%,
COc1ccc(CNc2nc(-c3ccco3)nn2C(=O)c2ccccc2Cl)cc1,-22%,
O=[N+]([O-])C(Br)(CO)CO,2.5µM*,nsP2 cell sec=0%;CHIKV NSP2 FL=9.2µM*;Furin counter=2%;nsP2 NS23 pep=9.2µM*;Papain counter=-7%;nsP2pro confirm=1.6µM*;HCV NS3 counter=?
CC(=O)NC1CC2(CCN(C(=O)CCCNC(=O)OC(C)(C)C)CC2)Oc2ccccc21 (stereo unspecified),?,nsP2 cell sec=-4%;CHIKV NSP2 FL=-72%;Furin counter=-4%;nsP2 NS23 pep=?;Papain counter=-4%;nsP2pro confirm=?;HCV NS3 counter=?
COc1cccc(-c2nnnn2[C@H]2CO[C@H]3[C@@H]2OC[C@@H]3NC(=O)C2CCCCC2)c1,19%[39.2 µM],
COc1ccc(NC(=O)/C=C\C(=O)N(c2ccc(C(C)C)cc2)C(C(=O)NCc2ccco2)c2ccc(F)cc2)cc1 (stereo unspecified),-19%,
C[C@@]1(C(=O)O)CC[C@]2(C)CC[C@]3(C)C4=CC(=O)c5cc(O)c(O)cc5[C@]4(C)CC[C@@]3(C)[C@@H]2C1,-9%[10 µM],
CCc1ccc(-n2c(CCC(=O)O)ccc2-c2cccs2)cc1,-18%,
COc1cccc(-c2ccc(-c3nc4ccccc4c(=O)[nH]3)o2)c1,3%,
